Results on 4 molecules are retold here after PubChem BioAssay (NCI).

This is part of a sample that, as a whole, favours compounds with a hit. Of some 83,000 tested, about 20% had one in any assay.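 Treatment: one concentration, 48 hours, 96-well format. Scoring: percent growth, with anything below 10 considered active.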 Activity calls are given as the source filed them.

This assay deals with HL-60(TB) leukemia. The assay is described as follows: NCI-60 one-dose screen, 48 h (100 = growth as untreated, 0 = no growth, -100 = all killed). The following applies: 10 µM unless noted.
Regarding `C=C(C)[C@@H]1CC[C@]2(C(=O)NNC(=O)c3cccnc3)CC[C@]3(C)[C@H](CC[C@@H]4[C@@]5(C)CCCNC(C)(C)[C@@H]5CC[C@]43C)[C@@H]12`, the growth is 66.9% (inactive). Turning to `O=c1[nH]c(SCc2ccccc2)nc2nc(Nc3ccc(NC(=S)Nc4ccccc4)cc3)nc(-c3ccc(O)cc3O)c12`, the growth was 117% (inactive). Then `CN1CCN(c2ccc(OC(F)(F)F)c(Nc3ncc4c(n3)-c3c(c(C(N)=O)nn3CCO)CC4)c2)CC1`, with -20.5% (active); and `Clc1ccc2c(NCCCNc3nc(-n4ccnc4)nc4ccccc34)ccnc2c1`, with 69.4% (inactive).
